The record followed here is PubChem BioAssay (NCI).

The nature of test [1]: NCI Yeast Anticancer Drug Screen. Data for the rad50 strain (AID 155).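 Note: 0% = growth of vehicle-only cultures of the same strain.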 Particulars: S. cerevisiae rad50 strain growth inhibition, stronger effect = higher value. Put shortly:
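Cells are treated with compound, grown, and their growth is then scored against vehicle-only cultures of the same repair-deficient yeast strain.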

Test [2] is described as follows: NCI Yeast Anticancer Drug Screen. Data for the mec2-1 strain (AID 157). Particulars: S. cerevisiae mec2-1 strain, stronger effect = higher value. A digest of the protocol: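 Compounds were applied to mec2-1 yeast cells. Their growth was then compared with that of vehicle-treated cultures to give growth inhibition.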
A short description of test [3]: NCI Yeast Anticancer Drug Screen. Data for the sgs1 mgt1 strain (AID 161).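 Note: 0% = growth of cultures given vehicle only.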 Particulars: S. cerevisiae sgs1 mgt1 strain, stronger effect = higher value. A digest of the protocol: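 Growth of a repair-deficient yeast mutant was monitored after compound treatment and expressed as inhibition relative to vehicle-treated cultures.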
The nature of test [4]: NCI Yeast Anticancer Drug Screen. Data for the cln2 rad14 strain (AID 165).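 Note: 0% = growth equal to vehicle treated cultures.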 Particulars: S. cerevisiae cln2 rad14 strain, stronger effect = higher value. Put shortly: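 Strain: cln2 rad14 yeast, altered in cell cycle control and DNA damage repair. Read-out: growth inhibition vs vehicle.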
Test [5] is described as follows: NCI Yeast Anticancer Drug Screen. Data for the bub3 strain (AID 167). Particulars: S. cerevisiae bub3 mutant strain, stronger effect = higher value. A digest of the protocol:
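Part of a panel of yeast mutants defective in DNA damage repair or cell cycle regulation. Each strain is grown with compound, and inhibition is calculated relative to solvent-treated cultures.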

The nature of test [6]: NCI Yeast Anticancer Drug Screen. Data for the mlh1 rad18 strain (AID 175). To be noted: S. cerevisiae mlh1 rad18 strain growth inhibition, stronger effect = higher value. Put shortly:
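A repair-deficient yeast strain is exposed to test compound, and growth is scored relative to vehicle-treated controls.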

The mark [7] stands for this setting: at 5.0 µM (retest, dose inferred, filed as 0.5).
The mark [8] stands for this setting: at 50.0 µM (retest, dose inferred, filed as 5.0).

SMILES strings stand for the structures. Several values for one entry are separate records, joined by “and”; a condition that tells them apart may be missing. Equal values may be shown once. This is part of a sample that, as a whole, favours compounds with a hit. Of some 79,000 tested, about 15% had one in any assay. The source holds several records for some structures; these can differ, active in one and inactive in another. Activity calls are given as the source filed them. Cut-off read from the data, not from the text of the source: active = growth inhibition above about 70%; inactive = the rest.

Consider `COc1nc(NC2OC(CO)C(O)C(O)C2O)c(Cl)c(=O)n1C` (stereo unspecified), for which the growth inhibition in test [1] (setting [7]) was 1% (inactive); in test [1] (setting [8]), 5% (inactive); in test [1] (at 50.0 µM), 17.7% (inactive); in test [2] (setting [7]), 3% (inactive); in test [2] (setting [8]), 0% (inactive); in test [2] (at 50.0 µM), 74.5% (active). For the same molecule, the growth inhibition in test [3] (setting [7]) was 2% (inactive); in test [3] (setting [8]), -2% (inactive); in test [3] (at 50.0 µM), 87.3% (active); in test [4] (setting [7]), 1% (inactive); in test [4] (setting [8]), 3% (inactive); in test [4] (at 50.0 µM) it was 69.3% (inactive). Also, the growth inhibition in test [5] (setting [7]) was -1% (inactive); in test [5] (setting [8]), -2% (inactive); in test [5] (at 50.0 µM), 71.2% (active); in test [6] (setting [7]), -1% (inactive); in test [6] (setting [8]), -3% (inactive); in test [6] (at 50.0 µM), 88.9% (active).

With `Cc1ccc(S(=O)(=O)Nc2cc(S(=O)(=O)O)c(N)c3c2C(=O)c2ccccc2C3=O)cc1`, the growth inhibition in test [1] (setting [7]) was 51% (inactive); in test [1] (setting [8]), 99% (active); in test [1] (at 50.0 µM) it was 60.2% (inactive); in test [2] (setting [7]), 47% (inactive); in test [2] (setting [8]) it was 99% (active); in test [2] (at 50.0 µM) it was 30.4% (inactive). For the same molecule, the growth inhibition in test [3] (setting [7]) is 25% (inactive); in test [3] (setting [8]), 65% (inactive); in test [3] (at 50.0 µM), 62.8% (inactive); in test [4] (setting [7]), 43% (inactive); in test [4] (setting [8]), 89% (active); in test [4] (at 50.0 µM) it was 66.2% (inactive). The growth inhibition was 45% (inactive) in test [5] (setting [7]); 78% (active) in test [5] (setting [8]); 60.1% (inactive) in test [5] (at 50.0 µM); 53% (inactive) in test [6] (setting [7]); 99% (active) in test [6] (setting [8]); 60.5% (inactive) in test [6] (at 50.0 µM).

In the case of `O=[N+]([O-])c1ccc(SSc2ccc([N+](=O)[O-])cc2)cc1`, the growth inhibition is 35% (inactive) and 88% (active) in test [1] (setting [7]); 98% (active) in test [1] (setting [8]); 98.2% (active) and 65.7% (inactive) in test [1] (at 50.0 µM); 70% (active) and 99% (active) in test [2] (setting [7]); 99% (active) in test [2] (setting [8]); 98.9% (active) and 38.1% (inactive) in test [2] (at 50.0 µM). The growth inhibition in test [3] (setting [7]) is 91% (active) and 87% (active); in test [3] (setting [8]), 99% (active) and 98% (active); in test [3] (at 50.0 µM), 99% (active) and 68.8% (inactive); in test [4] (setting [7]), 27% (inactive) and 65% (inactive); in test [4] (setting [8]), 97% (active); in test [4] (at 50.0 µM) it was 93.7% (active) and -34.6% (inactive). Also, the growth inhibition in test [5] (setting [7]) was 58% (inactive) and 98% (active); in test [5] (setting [8]) it was 99% (active); in test [5] (at 50.0 µM), 98.5% (active) and 49.2% (inactive); in test [6] (setting [7]), 70% (active) and 87% (active); in test [6] (setting [8]), 98% (active); in test [6] (at 50.0 µM) it was 98.3% (active) and 69.6% (inactive).

`[N-]=[N+]=CC(=O)OCC1NC(=O)C(COC(=O)C=[N+]=[N-])NC1=O` (stereo unspecified): the growth inhibition in test [1] (setting [7]) is 5% (inactive); in test [1] (setting [8]) it was -1% (inactive); in test [1] (at 50.0 µM), -10.3% (inactive) and 80.2% (active); in test [2] (setting [7]), 2% (inactive); in test [2] (setting [8]) it was 6% (inactive); in test [2] (at 50.0 µM), -20.1% (inactive) and 85.7% (active). The growth inhibition is -1% (inactive) in test [3] (setting [7]); 3% (inactive) in test [3] (setting [8]); 12.6% (inactive) and 71.3% (active) in test [3] (at 50.0 µM); -2% (inactive) in test [4] (setting [7]); -7% (inactive) in test [4] (setting [8]); 6.1% (inactive) and 76% (active) in test [4] (at 50.0 µM). Further, the growth inhibition in test [5] (setting [7]) is -1% (inactive); in test [5] (setting [8]) it was -2% (inactive); in test [5] (at 50.0 µM), 3.8% (inactive) and 85.3% (active); in test [6] (setting [7]), 2% (inactive); in test [6] (setting [8]), 1% (inactive); in test [6] (at 50.0 µM), 4.15% (inactive) and 86.6% (active).

Consider `O=[N+]([O-])c1ccc2ccccc2c1O`, for which the growth inhibition was 2% (inactive) in test [1] (setting [7]); 94% (active) in test [1] (setting [8]); 96.7% (active) in test [1] (at 50.0 µM); 8% (inactive) in test [2] (setting [7]); 97% (active) in test [2] (setting [8]); 97.7% (active) in test [2] (at 50.0 µM). Moreover, the growth inhibition is 5% (inactive) in test [3] (setting [7]); 97% (active) in test [3] (setting [8]); 95.7% (active) in test [3] (at 50.0 µM); 3% (inactive) in test [4] (setting [7]); 98% (active) in test [4] (setting [8]); 97.4% (active) in test [4] (at 50.0 µM). The growth inhibition is -3% (inactive) in test [5] (setting [7]); 93% (active) in test [5] (setting [8]); 95.5% (active) in test [5] (at 50.0 µM); 3% (inactive) in test [6] (setting [7]); 97% (active) in test [6] (setting [8]); 98.5% (active) in test [6] (at 50.0 µM).

For `CC(=O)Nc1cc(C)ccc1C`, the growth inhibition was 1% (inactive) in test [1] (setting [7]); -3% (inactive) in test [1] (setting [8]); -36.6% (inactive) and -46.2% (inactive) in test [1] (at 50.0 µM); -2% (inactive) in test [2] (setting [7]); 0% (inactive) in test [2] (setting [8]); 15.4% (inactive) and -28.3% (inactive) in test [2] (at 50.0 µM). Also, the growth inhibition in test [3] (setting [7]) was 0% (inactive); in test [3] (setting [8]) it was -3% (inactive); in test [3] (at 50.0 µM), -1.25% (inactive) and -9.15% (inactive); in test [4] (setting [7]), -3% (inactive); in test [4] (setting [8]), 4% (inactive); in test [4] (at 50.0 µM), 51.8% (inactive) and 34.4% (inactive). Moreover, the growth inhibition in test [5] (setting [7]) was 0% (inactive); in test [5] (setting [8]), -3% (inactive); in test [5] (at 50.0 µM), 42.2% (inactive) and -9.35% (inactive); in test [6] (setting [7]), 3% (inactive); in test [6] (setting [8]) it was -4% (inactive); in test [6] (at 50.0 µM), -36.9% (inactive) and -2% (inactive).

In the case of `CCC1=C(C)/C(=C/c2[nH]c(C)c(CC)c2C)N=C1C`, the growth inhibition was -3% (inactive) and -5% (inactive) in test [1] (setting [7]); 20% (inactive) and -58% (inactive) in test [1] (setting [8]); 61.1% (inactive) and 33% (inactive) in test [1] (at 50.0 µM); 6% (inactive) and 0% (inactive) in test [2] (setting [7]); 48% (inactive) and 53% (inactive) in test [2] (setting [8]); 66.5% (inactive) and -2.85% (inactive) in test [2] (at 50.0 µM). The growth inhibition in test [3] (setting [7]) is 0% (inactive) and -2% (inactive); in test [3] (setting [8]), 51% (inactive) and 32% (inactive); in test [3] (at 50.0 µM) it was 76.2% (active) and 78.1% (active); in test [4] (setting [7]), -12% (inactive) and -15% (inactive); in test [4] (setting [8]), 31% (inactive) and 6% (inactive); in test [4] (at 50.0 µM) it was 18.6% (inactive) and -57.5% (inactive). In addition, the growth inhibition in test [5] (setting [7]) was 26% (inactive) and 5% (inactive); in test [5] (setting [8]) it was 45% (inactive) and 33% (inactive); in test [5] (at 50.0 µM), 31.2% (inactive) and 22.6% (inactive); in test [6] (setting [7]), -7% (inactive) and 4% (inactive); in test [6] (setting [8]), 61% (inactive) and 48% (inactive); in test [6] (at 50.0 µM), 60.5% (inactive) and 21.7% (inactive).
